From PubChem
D3 ag: D3 dopamine receptor (human) agonism. 410,000 compounds, 0.58% hits. D3R DiscoveRx beta-arrestin cells, luminescence, 90 min. max activation, %. AID 652048. P35462; in the data active = max activation above about 30%; note: 0% is about no effect
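Cells at 1500/well, incubated overnight, then treated with pinned compounds (dopamine as control) for 90 min at 37 degrees C. DiscoveRx reagent added for 30 - 60 minutes at room temperature; luminescence read.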
TSHR antagonist: human thyrotropin receptor antagonism; activity change, negative = inhibition, % at 11.5 µM; TSHR-expressing cells, TSH-stimulated cAMP HTRF, 2 h; active compounds read low; P16473; AID 504810; 330,000 compounds, 0.2% hits;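 active = activity change below a set negative limit, meaning inhibition stronger than a set level, cut at about -70% in these data; inconclusive = activity change between two set negative limits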; note: % is set by controls: 0 for no effect and ±100 for the full control effect
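TSHR-expressing cells, 200/well, pre-treated with compound, then stimulated with EC80 TSH (4nM final) for 2 hours at 37 deg C. cAMP measured by competitive HTRF: anti-cAMP cryptate antibody in lysis buffer plus cAMP-d2, read after 30 minutes at room temperature.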
B2AR arrestin: recruits beta-arrestin to the human beta2-adrenergic receptor | AID 492947 | beta-arrestin recruitment to beta2AR, cell-based reporter | 330,000 compounds, 0.02% hits | P07550 | Potency, µM (series often up to 46.1 µM), for inactives: at the top dose activation, actives largely listed as activators; active = well fitted activation curve with a large enough effect; inconclusive = small, poorly fitted or top-dose-only effect;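 note: potency is the fitted concentration of half-maximal effect; 0% = DMSO controls and full agonism = EC100 isoproterenol or metaproterenol; nearly all actives have a fitted effect of over 65% in size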
Target sequence (P07550 whole entry, looked up): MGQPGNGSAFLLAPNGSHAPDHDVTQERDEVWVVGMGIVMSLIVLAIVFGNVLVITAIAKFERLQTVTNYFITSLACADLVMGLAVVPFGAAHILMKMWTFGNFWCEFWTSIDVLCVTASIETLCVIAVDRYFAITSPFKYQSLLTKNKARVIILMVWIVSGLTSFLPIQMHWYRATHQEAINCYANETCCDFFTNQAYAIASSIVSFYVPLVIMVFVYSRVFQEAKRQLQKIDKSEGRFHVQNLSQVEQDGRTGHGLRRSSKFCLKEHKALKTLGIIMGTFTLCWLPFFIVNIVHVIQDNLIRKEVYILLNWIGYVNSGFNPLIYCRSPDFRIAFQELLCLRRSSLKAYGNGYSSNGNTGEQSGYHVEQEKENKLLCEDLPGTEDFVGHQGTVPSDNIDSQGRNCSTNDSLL
D3 antag: antagonists of human D3 dopamine receptor. P35462. D3R cells, DiscoveRx beta-arrestin luminescence, antagonist mode; active compounds read low. max response, negative = inhibition, %. 360,000 compounds, 2.5% hits. AID 652054; in the data active = max response below about -50%; inconclusive = no clear call, values can overlap the other calls; note: % is set by controls: 0 for no effect and ±100 for the full control effect
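Cells plated overnight at 1500 cells/well, then exposed to library compounds with dopamine controls for 90 minutes at 37 degrees C. DiscoveRx reagent added for 30–60 minutes at room temperature; luminescence read, quantitative HTS format.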
Active calls of the source: *; ? = inconclusive; nt = no result shown. An excerpt weighted towards active compounds, which were near 2.9% of everything screened.

SMILES	D3 ag	TSHR antagonist	B2AR arrestin	D3 antag
CN1C(CSCC(F)(F)F)Nc2cc(Cl)c(S(N)(=O)=O)cc2S1(=O)=O (stereo not given)	9.7	nt	nt	nt
Cc1nn(CCOc2cccc(Cl)c2)c(C)c1[N+](=O)[O-]	-14.5	-12.8	-0.1%	-63.7*
Cc1ccc(S(=O)(=O)N2CCC(C(=O)NCCc3ccc(S(N)(=O)=O)cc3)CC2)cc1	37.3*	0.6	-0.5%	12.1
Cn1ccc2c(OCC(=O)Nc3cc(C(F)(F)F)ccc3Cl)cccc2c1=O	25.0	nt	nt	nt
CCOC(=O)c1c(-c2ccc(C)o2)csc1NC(=O)CN1CCN(CC)CC1	2.3	-1.8	-0.9%	-105.7*
CCOc1ccc2nc(NC(=O)CS(=O)(=O)c3ccccc3)sc2c1	31.8*	?	8.2%	155.9
CCOC(=O)c1c(NC(=O)/C=C/c2ccc(C)cc2)sc(C(C)=O)c1C	-1.6	nt	nt	nt
CCN(CC)CCOC(=O)C(c1ccccc1)c1ccccc1	-82.0	-3.7	3.8%	-66.6*
CC1(C(=O)Nc2ccc3c(c2)OCCO3)CCN1C(=O)C1(c2ccc(Cl)cc2)CC1 (stereo not given)	3.0	nt	nt	2.9
CCCCN(C)CCNC(=O)c1ccc2c(=O)n(CCc3ccccc3)c(=O)[nH]c2c1	-1.2	nt	nt	nt
Fc1ccc(-c2nnc(CN3CCN(c4ccccn4)CC3)o2)cc1	80.1*	nt	nt	nt
CCN(C(=O)CN1C(=O)COc2ccc(S(=O)(=O)N3CCOCC3)cc21)c1ccc(OC)cc1	1.7	-140.0*	-0.7%	0.4
C/C(=N\NC(=O)C1(C)CC1(Br)Br)c1cccc(NC(=O)c2ccc(C)o2)c1 (stereo not given)	36.6*	-27.9	-0.8%	77.4
Cc1[nH]n(-c2ccccc2)c(=O)c1N=Nc1ccccc1C(=O)O	19.1	-19.4	0.1%	247.9
OC1(c2cccc(C(F)(F)F)c2)CCN(c2ncnc3c2[nH]c2ccc(F)cc23)CC1	39.6*	nt	nt	-25.0
COC(=O)CC[C@H](N)C(=O)O	-7.9	nt	nt	nt
COc1ccc(CCNC(=O)c2cc(S(=O)(=O)N3CCCC(C)C3)cn2C)cc1OC (stereo not given)	5.2	nt	nt	nt
CCc1ccccc1NC(=O)CSC1=Nc2ccccc2C2=NC(Cc3ccccc3)C(=O)N12 (stereo not given)	-7.3	nt	nt	nt
COc1ccc(C(O)c2nc(-c3ccccc3C)cs2)cc1 (stereo not given)	-12.4	nt	nt	-94.6*
COC(=O)c1ccc(NC(=O)Cc2coc3cc(C)ccc23)cc1	-8.2	nt	nt	nt
Cc1ccc(N2CC(c3nc4ccccc4n3C)CC2=O)cc1C (stereo not given)	1.5	14.2	-0.1%	5.4
CNC(=O)/C=C1\NC(C)(C)Cc2c1ccc1ccccc21	2.3	1.4	0.4%	24.7
O=C(c1ccc2c(c1)OCO2)C1CCCN(C2CCN(CCc3ccccc3)CC2)C1 (stereo not given)	-26.4	-3.9	-0.8%	-84.2*
COc1ccc(NC(=O)N2CCN3CCCCC3C2)cc1OC (stereo not given)	-19.6	nt	nt	nt
CC(C)C[C@H]1CNC(=S)N1CC1CCN(CC2CCC(C(C)(C)C)CC2)CC1 (stereo not given in full)	-43.7	nt	nt	-62.7*
SMILES	D3 ag	TSHR antagonist	B2AR arrestin	D3 antag
COc1cccc(OC)c1C(=O)Nc1sc2c(c1C#N)CCC2	2.8	-118.4*	-0.6%	-7.6
COc1ccc(C(O)c2nc(-c3ccccc3)cs2)cc1 (stereo not given)	63.0*	nt	nt	-7.2
Cc1cccc(NC(=S)NC2CC3CCCC(C2)N3Cc2ccco2)c1 (stereo not given)	-21.4	10.3	0.0%	-60.8*
Cc1ccc(OCCNCc2ccccc2)c(C)c1	-10.4	23.4	-0.1%	-69.9*
CC(C)c1cccc(OCCCCN(C)C)c1	-18.6	16.5	-0.2%	-57.9*
O=C(c1ccccc1)N1CCCC(c2nc3c(nnn3Cc3ccccc3)c(=O)[nH]2)C1 (stereo not given)	7.7	-7.6	0.0%	?
O=[N+]([O-])c1ccc(N=Nc2ccc(O)c3ccccc23)cc1	-13.8	nt	nt	-71.3*
Cc1ccccc1-c1cc2nccc(-c3cc(Cl)ccc3O)n2n1	-6.4	nt	nt	nt
CN1CCN(CCn2c(=S)[nH]c3ccccc3c2=O)CC1	-5.5	3.5	0.2%	14.2
CCc1ccc(-n2c(N3CCN(c4cccc(C)c4C)CC3)nc3ccccc3c2=O)cc1	5.8	nt	nt	nt
